This experiment relates to Plasmodium falciparum. Nature of the experiment: Calibr Malaria Delayed Death Assay SOP. The note with it: concentration 4.99e-06 (unit not given; other assays of the set use mol/L). Set-up: scale not given: in the data most compounds retested in dose-response had high values. It is filed as functional, organism-based.

Each structure is given as a SMILES string. Values joined by “and” are separate entries in the source; they are usually repeats but may differ in a detail not shown here. Equal entries are not always repeated. Among all 38,000 compounds or so, about 1,200 (3.2%) showed an effect of 50% or more. The median lay at about -58%. Many of the other results were omitted from the sample, so strong results are more common in it than they were.

Results on 69 molecules are retold here after ChEMBL document CHEMBL3988442, “University of Dundee, Small-Polar-MMV Screening Library” (2021).

On to `Cc1ccc(CN2CCC3(CC2)C(=O)NCCN3CC2CC2)o1`, for which the “Percent Effect” value is -112.7%.

On to `O=C(CNc1cc(-n2cnnn2)ccc1F)NCc1ccccc1`, for which the “Percent Effect” value is -22.04%.

Regarding `O=C(NC1CCNCC1)C1(N2CCCCC2)Cc2ccccc2C1`, the “Percent Effect” value is given as 62.66%.

Take `CC(C)N1CC[C@H]2[C@H](C[C@@H](Cn3cccn3)N2c2nccs2)C1.O=C(O)C(F)(F)F.O=C(O)C(F)(F)F.O=C(O)C(F)(F)F`: the “Percent Effect” value was 65%.

For `Cc1ccnc(OCC(=O)N2CCCC2)n1`, the “Percent Effect” value turned out to be -75.67%.

On to `O=c1[nH][nH]cc1-c1ccnc(NCCc2ccc(F)cc2)n1`, for which the “Percent Effect” value is reported as -53.75%.

Turning to `COc1cc(CNCC(O)c2ccccc2)cc2c1OCO2.Cl` (centres undefined), the “Percent Effect” value came to 59.91%.

Consider `CCOc1ncccc1CNS(=O)(=O)c1ccc2c(c1)CCO2`, for which the “Percent Effect” value was -29.02%.

Take `Fc1cnc(N2CC3(CCN(Cc4ccsc4)C3)C2)nc1.O=C(O)C(F)(F)F`: the “Percent Effect” value is reported as -1.441%.

As for `CC[C@H]1CN2CC[C@H]1C[C@@H]2CNC(=O)Nc1cc(OC)cc(OC)c1`, the “Percent Effect” value worked out at 63.7%.

Regarding `CN1CCC(N(C)CCC(=O)N2CCC(CCc3ccccc3)CC2)C1` (centres undefined), the “Percent Effect” value is 17.74%.

Turning to `CCn1ncnc1CN1CCC(CNC(=O)c2ccccc2C#N)C1` (centres undefined), the “Percent Effect” value is -133.7%.

On to `Cc1cnc(C(NC(=O)NCc2nc(C3CC3)no2)C2CC2)s1` (centres undefined), for which the “Percent Effect” value was -34.97%.

For the molecule `OC1(CN2CCCC2)CCCN(Cc2cnc(-c3ccco3)nc2)C1` (centres undefined), the “Percent Effect” value turned out to be -86.93%.

Take `COc1ccccc1CNC(=O)N1CCN(Cc2cc(C)on2)CC1`: the “Percent Effect” value is on record as -4.63%.

For `O=C(C1CC=CC1)N1C[C@H]2CN(Cc3ccncc3)C(=O)[C@H]2C1.O=C(O)C(F)(F)F`, the “Percent Effect” value is reported as -118.6%.

Regarding `COCCN1CCCCC12CC(=O)N(c1ccccc1OC)C2.O=C(O)C(F)(F)F` (centres undefined), the “Percent Effect” value is -87.11%.

Turning to `CN(Cc1ccco1)[C@@H]1CN(CC2CCOCC2)C[C@@H]2CCCO[C@@H]21.O=C(O)C(F)(F)F.O=C(O)C(F)(F)F`, the “Percent Effect” value is 11.5%.

With `COc1ccccc1CCNC(=O)N1CCC(n2cncn2)CC1`, the “Percent Effect” value is listed as -50.18%.

Turning to `COc1cnc(N2CCN(C)CC2)nc1-c1ccnn1C`, the “Percent Effect” value was -14.56%.

Take `Cc1cc(NCCC(=O)NC2CCCCC2)nc(-c2ccncc2)n1`: the “Percent Effect” value is on record as -22.05%.

On to `Cn1cc(CN2CCC3(CC2)CN(c2cccnc2)C(=O)CO3)cn1`, for which the “Percent Effect” value is listed as -97.96%.

Consider `CC1=Nc2c(c(=O)[nH]n2C2CCCC2)C(c2cccnc2)S1` (centres undefined), for which the “Percent Effect” value (4.99 µM) is -22.61% and -27.75%.

On to `Cn1ccnc1CN1CCCC2(CCN(CC3CCCO3)CC2)C1.O=C(O)C(F)(F)F.O=C(O)C(F)(F)F` (centres undefined), for which the “Percent Effect” value is on record as 15.47%.

Regarding `Cc1nnc(NC(=O)CN2CCCC(Cn3cncn3)C2)s1` (centres undefined), the “Percent Effect” value is recorded as -101.2%.

Turning to `COc1ccc(CNCC2CCN(c3ccccc3OC)C2)cc1O` (centres undefined), the “Percent Effect” value was 21.41%.

For `COc1ccc(C)cc1NC(=O)Nc1cnc(N2CCOCC2)nc1`, the “Percent Effect” value is on record as 6.993%.

Take `CN[C@@H](C)C(=O)N(Cc1cccc(C)c1)Cc1ccccc1OC`: the “Percent Effect” value is reported as 83.47%.

Turning to `O=C(O)C(F)(F)F.O=S(=O)(C1CC1)N1C[C@H]2CCC[C@@]2(COCc2ccccn2)C1`, the “Percent Effect” value was 2.137%.

For the molecule `O=C(CN1CCc2cncnc2C1)NCCOc1cccc(Cl)c1`, the “Percent Effect” value is listed as -29.73%.

Consider `CC(C)CN1CCCC2(CCN(c3ccccn3)C2)C1.O=C(O)C(F)(F)F` (centres undefined), for which the “Percent Effect” value was found to be 70.33%.

Take `CCN(C)Cc1cccc(CNC(=O)NCCc2ccccn2)c1`: the “Percent Effect” value is reported as -13.41%.

For `CN(Cc1cccnc1)[C@@H]1CN(c2ncc(F)cn2)[C@@H]2CCCO[C@H]12`, the “Percent Effect” value came out at -11.41%.

In the case of `O=C(O)C(F)(F)F.c1ccc(CN2CCC3(CC2)CC(Nc2nccs2)CO3)nc1` (centres undefined), the “Percent Effect” value was 73.68%.

Regarding `Cc1ccc(-c2nc(CN3CCCC(Cn4cncn4)C3)co2)cc1` (centres undefined), the “Percent Effect” value is recorded as -95.97%.

For `CCc1ccccc1OCCN1CC[C@@]2(O)CCNC[C@H]2C1`, the “Percent Effect” value is given as -93.81%.

In the case of `O=C(Cc1csc(-c2ccco2)n1)N1CCCC1Cn1cccn1` (centres undefined), the “Percent Effect” value is -188.1%.

Consider `Cc1nccn1CCCC(=O)N1CCCN(c2cccnn2)CC1`, for which the “Percent Effect” value is -112.5%.

Regarding `Cc1nc2n(n1)CC(NCc1ccc(Cl)c3cccnc13)CC2` (centres undefined), the “Percent Effect” value was 12.21%.

With `CC(C)[C@H](N)C(=O)N1CCSc2ccccc2C1.Cl`, the “Percent Effect” value stood at 73.25%.

For `CCCN1CCC(N2CCOC(Cc3cccc(OC)c3)C2)CC1` (centres undefined), the “Percent Effect” value is recorded as -127.7%.

For the molecule `CN(C)CCN(Cc1ccc(Cl)cc1)C(=O)c1ccncc1`, the “Percent Effect” value amounted to 51.29%.

Turning to `NC(=O)Cn1cnc2nc3n(c2c1=O)CCC3`, the “Percent Effect” value worked out at -106.4%.

With `Cc1n[nH]cc1CNCC1(c2ccccc2Cl)CCOCC1`, the “Percent Effect” value was 55.9%.

`CCc1nc(CC2CN(c3ncnc4sc(C)c(C)c34)CCO2)no1` (centres undefined): the “Percent Effect” value is -116.3%.

For `CC(Cn1cccn1)NC(=O)NCc1ccnc(OC2CCCC2)c1` (centres undefined), the “Percent Effect” value is listed as -91.81%.

In the case of `O=C(Cn1ccc2c(Cl)cccc21)N1CCCC1`, the “Percent Effect” value is -3.751%.

`CC(C)c1nsc(N2CCC(OCCN3CCOCC3)CC2)n1`: the “Percent Effect” value is on record as -47.66%.

`Cc1c(C(C)NCC2CCCC2)cnn1-c1ccc(F)cc1F` (centres undefined): the “Percent Effect” value came out at 70.86%.

Consider `Cc1ccc2c(c1)C1(CC2)CCN(CC(=O)O)CC1.O=C(O)C(F)(F)F`, for which the “Percent Effect” value was found to be -81.36%.

As to `Fc1cnc(N2CCCC3(CCN(Cc4ccoc4)C3)C2)nc1.O=C(O)C(F)(F)F.O=C(O)C(F)(F)F` (centres undefined), the “Percent Effect” value stood at 72.25%.

With `Cn1c(=O)oc2cc(S(=O)(=O)N3CCC(c4ccccc4)C3)c(Cl)cc21` (centres undefined), the “Percent Effect” value was -8.531%.

In the case of `Cc1cnn(CCNCc2nccn2CC(F)(F)F)c1`, the “Percent Effect” value is 12.08%.

For `Cc1ccc(CN2CCC3(CCCN(Cc4ccc(F)c(F)c4)C3)C2)o1` (centres undefined), the “Percent Effect” value is 25.14%.

Consider `Cc1cnc(NC(=O)c2ccc(-n3ncc(C#N)c3N)cc2)s1`, for which the “Percent Effect” value is recorded as -56.37%.

In the case of `CN1CCOC(CNCC(=O)NCCC2=CCCCC2)C1` (centres undefined), the “Percent Effect” value was -80.77%.

For the molecule `CCN(C(=O)CN1CCCC1c1ccc(F)cc1)c1ccccc1C` (centres undefined), the “Percent Effect” value is on record as -25.99%.

As to `Cc1ccc(CN2C[C@H](OCC3CCN(C)CC3)[C@H]3COC[C@H]32)o1`, the “Percent Effect” value is 12.64%.

Take `CC(O)c1cccc(-n2c(CCC(=O)O)nc3ccccc32)c1` (centres undefined): the “Percent Effect” value is -169.3%.

With `CN1CC[C@H](N(Cc2ccccc2)C2COC2)C[C@H](O)C1`, the “Percent Effect” value is reported as 43.99%.

In the case of `Cc1noc(C)c1CN1C[C@@H]2CCCO[C@@H]2[C@H](Nc2ccccn2)C1.O=C(O)C(F)(F)F.O=C(O)C(F)(F)F`, the “Percent Effect” value was -37.64%.

Regarding `CN(Cc1ccccc1)CC1CC2(CO1)CN(Cc1cnn(C)c1)C2` (centres undefined), the “Percent Effect” value came out at 50.64%.

On to `CCC(N)C(=O)N1CCC(OCc2ccc(Cl)c(Cl)c2)CC1.Cl` (centres undefined), for which the “Percent Effect” value was determined as 65.86%.

Regarding `O=C1CC(c2ccncc2)c2c(c(C(=O)O)cn2-c2ccccc2)N1` (centres undefined), the “Percent Effect” value was -138.8%.

Consider `COCC(=O)Nc1ccc2c(c1)C1(CCOCC1)CN2CCF.O=C(O)C(F)(F)F`, for which the “Percent Effect” value is -73.75%.

On to `Cc1cnn(CCNCC(O)c2ccc3c(c2)OCCO3)c1` (centres undefined), for which the “Percent Effect” value was -44.13%.

Turning to `CNS(=O)(=O)c1cccc(C(C)NCc2ccc(F)cc2F)c1` (centres undefined), the “Percent Effect” value is given as -6.511%.

Turning to `c1cncc(-c2nc3c(c(NCC4(c5ccncc5)CC4)n2)CCC3)c1`, the “Percent Effect” value is recorded as -35.93%.

Turning to `COc1cccc(OC2CN(C(=O)c3c(C)noc3C)C2)c1`, the “Percent Effect” value is on record as -22.85%.
